Records with an inconclusive call do not appear. Where a call stands in place of a potency, no number is given. Unmarked numbers belong to inactive results. Calls of active or inactive are those of the source. Calls follow the shape of the dose curve; as a rule, active = well fitted curve in the direction sought with a large enough effect; inconclusive = small, poorly fitted or top-dose-only effect, or another doubt; inactive = no such curve, though single readings can be large; an effect the other way counts as inactive or inconclusive.
Legend:
[1] = molecular target: Cellular tumor antigen p53 (Homo sapiens) (UniProt P04637); assay: Primary qHTS for small molecule compounds that upregulate eGFP-tagged delta133p53alpha (in N-terminal) cells. (AID 2060322); conditions: NCI-H358 eGFP-delta133p53alpha fluorescence, 24 h; activation: stronger effect = higher value; also: nearly all actives have a fitted effect of over 75% in size; also: potency is read from the fitted curve at half-maximal effect;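 as to activation: cells pre-induced with doxycycline then dosed without doxycycline; series mostly up to about 56 µM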
Method in brief: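 NCI-H358 cells pre-induced 24 h with 10 ng/ml doxycycline for eGFP-delta133p53alpha, plated dox-free and exposed 24 h at 37C to titrated compounds. Fixed, Hoechst-stained; gated GFP peak intensity by laser scanning cytometry, normalized to DMSO (0%) and 57.5 uM 5-azacytidine (100%).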

[2] = molecular target: Aldehyde dehydrogenase, mitochondrial (Homo sapiens) (UniProt P05091); assay: qHTS for Inhibitors of the Aldehyde Dehydrogenase Family (ALDH2) Primary screen (AID 2061308); also: nearly all actives have a fitted effect of over 55% in size
[3] = molecular target: Retinaldehyde dehydrogenase 3 (Homo sapiens) (UniProt P47895); assay: qHTS for Inhibitors of the Aldehyde Dehydrogenase Family (ALDH1A3) Primary screen (AID 2061315)

Chain of Cellular tumor antigen p53 (Homo sapiens) (P04637 whole entry, looked up): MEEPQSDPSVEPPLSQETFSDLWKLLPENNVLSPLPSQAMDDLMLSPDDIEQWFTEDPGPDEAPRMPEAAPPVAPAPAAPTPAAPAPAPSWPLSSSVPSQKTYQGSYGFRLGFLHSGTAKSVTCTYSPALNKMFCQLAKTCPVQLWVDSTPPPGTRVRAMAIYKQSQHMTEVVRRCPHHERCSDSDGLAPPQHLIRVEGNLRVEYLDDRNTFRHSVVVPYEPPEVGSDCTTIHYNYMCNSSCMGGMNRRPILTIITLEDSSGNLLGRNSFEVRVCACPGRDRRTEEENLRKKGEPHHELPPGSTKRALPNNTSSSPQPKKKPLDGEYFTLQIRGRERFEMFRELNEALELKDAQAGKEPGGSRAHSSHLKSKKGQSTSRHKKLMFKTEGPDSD

SMILES | activation [1] [%] | Potency [2] | Potency [3] | Potency [1]
CCOC(=O)c1cc(C#N)c(N2CCC(C(=O)NS(=O)(=O)Cc3ccccc3)CC2)nc1C | 5.67 | inactive | inactive | –
CCC(O)(C(=O)OCc1ccccc1NC(=O)CCC(=O)O)C(C)O (stereo not drawn) | 4.58 | inactive | inactive | –
C=C1C(=O)OC2/C=C(\C)CC3C=C(CC/C=C(\C)CCC12)C(=O)O3 (stereo not drawn) | – | inactive | inactive | 6.59 µM (active)
COC(=O)C1=C[C@@H](O)[C@@H](O)[C@H](O[C@@H]2O[C@H](CO)[C@@H](O)[C@H](O)[C@H]2OC(=O)/C=C/c2ccccc2)C1 | -26 | inactive | inactive | –
CC(C)=CC1C[C@](C)(O)[C@@H]2[C@H]3CCC4[C@@]5(C)CC[C@H](O[C@@H]6OC[C@H](O)[C@H](O[C@@H]7O[C@H](CO[C@@H]8O[C@H](CO)[C@@H](O)[C@H](O)[C@H]8O)[C@@H](O)[C@H](O)[C@H]7O)[C@H]6O[C@@H]6O[C@@H](C)[C@H](O)[C@@H](O)[C@H]6O)C(C)(C)[C@@H]5CC[C@@]4(C)[C@@]34CO[C@@]2(C4)O1 (stereo partly drawn) | -4.46 | inactive | inactive | –
CC(=O)O[C@H]1CC(C)(C)CC2[C@]13CO[C@@]21CCC2[C@@]4(C)CC[C@H](O[C@@H]5OC[C@H](O[C@@H]6O[C@H](CO)[C@@H](O)[C@H](O)[C@H]6O[C@@H]6OC[C@@H](O)[C@H](O)[C@H]6O)[C@H](O)[C@H]5O[C@@H]5O[C@H](CO)[C@@H](O)[C@H](O)[C@H]5O)[C@@](C)(CO)C4CC[C@@]2(C)[C@]1(C)C[C@H]3O (stereo partly drawn) | -17.9 | inactive | inactive | –

Reference: PubChem BioAssay (NCATS)
